{"source": "PubChem BioAssay AID1347413", "about": "(National Center for Advancing Translational Sciences (NCATS), 2020)", "note": "Active and inactive are the calls of the source. Calls come from the whole dose curve; as a rule, active = well fitted curve in the direction sought with a large enough effect; inactive = no such curve, though single readings can be large or run the other way.", "data": [{"test": "qHTS to identify inhibitors of the type 1 interferon - major histocompatibility complex class I in skeletal muscle: tertiary screen by RT-qPCR, retest select compounds", "settings": "C25cl48 myoblasts, IFN-beta, HLA-B RT-qPCR, 24 h; series mostly up to 49.8 µM; activity change, negative = inhibition: at the top concentration", "from_the_text": "Assay Submitter (PI): Travis B. Kinder Ph.D. & James Inglese Ph.D. Assay Development and Screening Technology Laboratory (ADST) National Center for Advancing Translational Sciences (NCATS), Rockville, MD National Institute of Health (NIH), Bethesda, Maryland Idiopathic inflammatory myopathies, collectively referred to as myositis, are a group of rare autoimmune diseases characterized by skeletal muscle inflammation, weakness, and usually accompanied by systemic pathologies of the skin, lungs, or vasculature. Current immunosuppressive therapies and glucocorticoids are often not curative and are accompanied by harsh side effects, especially in children with juvenile myositis. We initiated a drug repurposing and development program to identify more targeted, less toxic therapeutics to treat myositis. Although its cause is not known, muscle from a subset of patients have an abundance of the inflammatory type 1 interferon (IFN) and a down-stream product major histocompatibility complex class I (MHC class I), which are both thought to contribute to damage and weakness. We conducted quantitative high throughput screening (qHTS) on 6,576 compounds (4,679 unique) through a series of cell-based assays to identify those that inhibit the IFN-stimulated expression of MHC class I in muscle precursor cells (myoblasts). The compound identification and evaluation strategy utilized a primary screen with reporter-tagged MHC class I in genome-engineered myoblasts, ATP content counter screen for viability, HLA-ABC immunofluorescence secondary screen, and HLA-B RT-qPCR tertiary screen. To determine if active compounds identified by qHTS in HLA-B HiBit reporter cells, and confirmed by HLA-ABC immunofluorescence, can inhibit the transcription of HLA-B mRNA, compounds were assayed by RT-qPCR. […] Briefly, five compounds identified from primary, counter, and secondary screening as inhibitory with minimal cytotoxicity were dispensed into 384-well plates using acoustic dispensing in a 6-point, 1:7 titration with a high final concentration of 10 uM. Normal immortalized human myoblasts C25cl48 were added to the plate with 4.0 ng/ml human IFN-beta for 24 hours, and cells were harvested and assayed by the Cells-to-Ct kit with TaqMan assays (Thermo Fisher).\nPROTOCOL TABLE (as described by Inglese et al., 2007) SEQUENCE No. (e.g., 1, 2, 3, etc.); PARAMETER (e.g., Cells, Incubation, Reagent, etc.); VALUE; DESCRIPTION 0; Compounds; 150 nl; Follow-up compounds dispensed at 150 nl/well with Labcyte Echo 655 acoustic dispenser into one Corning white/clear bottom, high base TC 384-well plates (3765) 1a; Cells; 30 uL; Using a p200 manual pipette, seed 780 cells/well into 1 plate in 30 ul/well of iHSKM growth medium without dexamethasone into columns wells A1-A6. […]", "values": [{"smiles": "CS[C@H]1SC[C@@H]2C(=O)N(C)[C@H](C(C)C)C(=O)OC[C@H](NC(=O)c3cnc4ccccc4n3)C(=O)N[C@H](C)C(=O)N(C)[C@H]1C(=O)N(C)[C@H](C(C)C)C(=O)OC[C@H](NC(=O)c1cnc3ccccc3n1)C(=O)N[C@H](C)C(=O)N2C", "Potency": "2.9 nM (active)"}, {"smiles": "C[C@]12C=CC(=O)C=C1CC[C@@H]1[C@@H]2[C@@H](O)C[C@@]2(C)[C@H]1CC[C@]2(O)C(=O)CO", "activity change, negative = inhibition": "-12.4% (inactive)"}, {"smiles": "Cc1ncsc1-c1ccc([C@H](C)NC(=O)[C@@H]2C[C@@H](O)CN2C(=O)[C@@H](NC(=O)COCCCOCCNC(=O)C[C@@H]2N=C(c3ccc(Cl)cc3)c3c(sc(C)c3C)-n3c(C)nnc32)C(C)(C)C)cc1", "Potency": "164 nM (active)"}, {"smiles": "CC(=O)OCC(=O)[C@@]12OC(C)(C)O[C@@H]1C[C@H]1[C@@H]3C[C@H](F)C4=CC(=O)C=C[C@]4(C)[C@@]3(F)[C@@H](O)C[C@@]12C", "activity change, negative = inhibition": "-17.2% (inactive)"}]}]}
